# Compound activity as filed in PubChem.
# Cycloheximide cs = counter-screen hit for Shiga toxin inhibitors, cycloheximide; max response, %; actives 12% (n = 300,000); cell reporter, cycloheximide protein synthesis inhibition counterscreen; in the data active means max response mostly above about 13%, no sharp cut-off; inactive means mostly below about 14%; further: read at 38.3 µM for the half of the compounds with a filed dose; 0% is about no effect
# Shiga toxin inh = Shiga toxin inhibition | actives 9.2% (n = 290,000) | Vero cells, Shiga toxin protein synthesis inhibition reporter | AID 2315 | inhibition, % at 38.7 µM; in the data active means inhibition mostly above about 28%, no sharp cut-off; inactive means mostly below about 43%; further: 0% is about no effect
# Sm TGR block = blocks Schistosoma mansoni thioredoxin glutathione reductase | Q962Y6 | purified TGR, DTNB reduction, TNB absorbance 405 nm | Potency, µM (highest dose often 114 µM), without a hit: at the highest dose activity change, negative = inhibition, usual class: inhibitors | actives 3% (n = 360,000); further: potency means the concentration at half of the fitted maximal effect; on the % scale 0 is the no-effect control and ±100 the full control effect; nearly all actives have a fitted effect of over 60% in size
#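 Kinetic colorimetric format: TGR-catalysed, NADPH-driven DTNB reduction monitored via TNB absorbance. Enzyme dispensed at 20 nM; compound exposure 15 min at room temperature before reaction start.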
# LmPK inh = blocks Leishmania mexicana pyruvate kinase activity; Potency, µM (doses to about 57.5 µM), for the others: at the highest dose activity change, negative = inhibition, most hits filed as inhibitors; purified LmPK, Kinase-Glo ATP luminescence, 1 h; actives 0.37% (n = 290,000); Q27686; further: potency means the concentration at half of the fitted maximal effect; on the % scale 0 is the no-effect control and ±100 the full control effect
#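 Pyruvate kinase activity monitored as ATP production (luciferase luminescence). Conditions: 0.1 nM enzyme, 0.5 mM PEP, 0.1 mM ADP, 1 h, RT; normalized against uninhibited and no-enzyme wells.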
# Tb PYK inh = T. brucei pyruvate kinase inhibition; Q57TT1; TbPYK enzyme, Kinase-Glo Plus ATP luminescence, 45 min; Potency, µM (doses to about 76.8 µM), for the others: at the highest dose activity, negative = inhibition, actives largely listed as inhibitors; actives 0.12% (n = 410,000); AID 624173; further: potency means the concentration at half of the fitted maximal effect; on the % scale 0 is the no-effect control and ±100 the full control effect; nearly all actives have a fitted effect of over 50% in size
#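 Luminescence from Kinase-Glo Plus, added after a 45-minute room-temperature reaction, served as the end-point read-out. The enzyme and substrate were preincubated with compound before ADP (130 uM final) initiated turnover. Concentration-effect curves came from normalized qHTS data.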
# Giardia FBPA inh-1 = blocks Giardia fructose-bisphosphate aldolase activity; actives 0.71% (n = 290,000); purified Giardia FBPA; A8B2U2; AID 2451; Potency, µM (series often up to 59.6 µM), without a hit: at the highest dose activity, negative = inhibition, actives largely listed as inhibitors; further: potency means the concentration at half of the fitted maximal effect; on the % scale 0 is the no-effect control and ±100 the full control effect; nearly all actives have a fitted effect of over 55% in size
# Target sequence (A8B2U2 whole entry, looked up): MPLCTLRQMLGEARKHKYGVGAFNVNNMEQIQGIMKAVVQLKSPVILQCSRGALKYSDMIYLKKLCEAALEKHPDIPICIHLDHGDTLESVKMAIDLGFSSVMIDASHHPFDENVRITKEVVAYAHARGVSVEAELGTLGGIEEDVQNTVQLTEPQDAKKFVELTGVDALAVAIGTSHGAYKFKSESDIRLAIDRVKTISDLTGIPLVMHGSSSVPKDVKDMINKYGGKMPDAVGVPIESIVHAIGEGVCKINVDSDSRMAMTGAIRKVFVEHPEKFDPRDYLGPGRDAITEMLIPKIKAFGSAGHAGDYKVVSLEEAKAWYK
#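 Giardia FBPA (40 nM reagent) was preincubated 10 min at RT with compound (up to 57.5 uM final), then substrate plus GAPDH/TPI/NAD/arsenate coupling system with diaphorase/resazurin was added; resorufin fluorescence (525/598 nm) was read after 20 min.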
# Giardia growth = blocks growth of Giardia lamblia trophozoites | Giardia lamblia trophozoite growth inhibition | actives 5% (n = 1,500) | shares compounds with Giardia FBPA inh-1 | Potency, µM (series often up to 57.5 µM), without a hit: at the highest dose activity change, negative = inhibition, most hits filed as inhibitors;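 further: potency means the concentration at half of the fitted maximal effect; trophozoites exposed to compound for 48 h at 37 °C; on the % scale 0 is the no-effect control and ±100 the full control effect; nearly all actives have a fitted effect of over 70% in size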
# Mammal cell tox = counter-screen for Giardia aldolase inhibitors: mammalian cell toxicity; shares compounds with Giardia FBPA inh-1; mammalian cell viability counter-screen, qHTS; Potency, µM (top dose mostly 57.5 µM), for the others: at the highest dose viability change, negative = toxicity, hits mostly inhibitors; actives 4% (n = 1,500); AID 2786;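 further: Chinese hamster ovary cells used as mammalian cytotoxicity surrogate; viability measured as cellular ATP by luminescence; potency means the concentration at half of the fitted maximal effect; compound exposure lasted 48 h before reading; on the % scale 0 is the no-effect control and ±100 the full control effect; nearly all actives have a fitted effect of over 60% in size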
# Giardia FBPA inh-2 = confirmation of Giardia fructose-bisphosphate aldolase inhibitors. shares compounds with Giardia FBPA inh-1. purified Giardia aldolase enzyme activity, qHTS. Potency, µM (titrated, usually from 57.5 µM), inactives show at the top dose activity change, negative = inhibition, hits mostly inhibitors. actives 5% (n = 1,500). AID 2787; further: potency means the concentration at half of the fitted maximal effect; on the % scale 0 is the no-effect control and ±100 the full control effect; nearly all actives have a fitted effect of over 45% in size
# Rabbit aldolase = rabbit FBP aldolase inhibition by Giardia aldolase hits; Rabbit muscle FBPA enzyme inhibition, selectivity counter-screen; Potency, µM (top dose mostly 57.5 µM), for the others: at the top dose activity, negative = inhibition, actives largely listed as inhibitors; actives 4% (n = 1,500); shares compounds with Giardia FBPA inh-1; AID 2794; further: potency means the concentration at half of the fitted maximal effect; on the % scale 0 is the no-effect control and ±100 the full control effect; nearly all actives have a fitted effect of over 60% in size
# Target sequence (P00883 whole entry, looked up): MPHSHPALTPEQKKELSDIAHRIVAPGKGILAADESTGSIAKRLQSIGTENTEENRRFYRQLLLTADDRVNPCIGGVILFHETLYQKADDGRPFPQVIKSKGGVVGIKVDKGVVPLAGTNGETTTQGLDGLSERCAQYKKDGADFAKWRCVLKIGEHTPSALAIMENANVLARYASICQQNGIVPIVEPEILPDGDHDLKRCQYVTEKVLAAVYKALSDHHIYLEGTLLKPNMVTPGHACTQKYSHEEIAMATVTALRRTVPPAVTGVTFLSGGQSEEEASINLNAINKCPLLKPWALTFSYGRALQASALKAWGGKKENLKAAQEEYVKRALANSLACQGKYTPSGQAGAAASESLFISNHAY
# GAPDH coupling = GAPDH inhibition flagged for Giardia aldolase hits; Potency, µM (highest dose often 57.5 µM), without a hit: top-dose activity change, negative = inhibition, actives largely listed as inhibitors; shares compounds with Giardia FBPA inh-1; GAPDH coupling enzyme counterscreen, biochemical, qHTS; actives 6% (n = 1,500); further: potency means the concentration at half of the fitted maximal effect; on the % scale 0 is the no-effect control and ±100 the full control effect; nearly all actives have a fitted effect of over 55% in size
# Active calls of the source: *; ? = inconclusive; nt = no result shown; [ ] = another dose, or the depositor's remark. This is one part of a sample in which hits are shown more often than they occur. Unless noted, the call rests on the fitted dose curve; in most records, active means well fitted curve in the direction sought with a large enough effect; inconclusive means small, poorly fitted or top-dose-only effect, or another doubt; inactive means no such curve, though single readings can be large; an effect the other way counts as inactive or inconclusive.
SMILES,Cycloheximide cs,Shiga toxin inh,Sm TGR block,LmPK inh,Tb PYK inh,Giardia FBPA inh-1,Giardia growth,Mammal cell tox,Giardia FBPA inh-2,Rabbit aldolase,GAPDH coupling
Nc1cccc2[nH]c(C(F)(F)F)nc12,9,-3,?,-23%,-24%,20µM*,-22%,?,?,-13%,-24%
Cc1ccc(NC(=O)CSc2nc3ccccc3nc2Cc2ccccc2)c(C)c1,nt,nt,1%,nt,-2%,nt,nt,nt,nt,nt,nt
O=C(NC(Cc1ccccc1)C(=O)O)/C(=C/c1ccccc1)NC(=O)c1ccc(Br)o1 (stereo not drawn),3,-20,-6%,4%,12%,11%,nt,nt,nt,nt,nt
O=C(C1CCCN(Cc2ccccc2F)C1)N1CCCCC1 (stereo not drawn),-5,-8,-2%,-3%,24%,13µM*,-3%[10.4 µM],-6%,4%,12%,12%
O=C(N/N=C/c1ccccn1)c1cc(C2CC2)[nH]n1,38*,111*,7%,-1%,-2%,18µM*,?,-6%,-3%,-2%,5%
Cc1ccccc1NC(=O)CCn1nc(-c2ccccc2)c2ccccc2c1=O,nt,nt,7%,nt,3%,nt,nt,nt,nt,nt,nt
CCCn1nnc(NC(=S)NC(=O)/C=C/c2ccco2)n1,2,25,7.1µM*,17%,-25%,16µM*,7%,6%,-3%,2%,12%
O=C(CC1CCCCC1)NCc1ccccn1,-2,2,1%,-13%,-3%,1%,nt,nt,nt,nt,nt
CN(C)c1ccc(-n2c(CCC(=O)O)ccc2-c2ccccc2)cc1,nt,nt,?,nt,-11%,nt,nt,nt,nt,nt,nt
CCOC(=O)/C(C#N)=N/Nc1c(C)n(C)n(-c2ccccc2)c1=O,-6,15,-7%,-2%,-2%,16µM*,-5%[10.4 µM],-1%,0%,-4%,-3%
CCOC(=O)c1ccc(NC(=O)C2CCN(S(=O)(=O)Cc3ccccc3)CC2)cc1,nt,nt,22%,nt,-5%,nt,nt,nt,nt,nt,nt
CCCn1nnc(NC(=S)NC(=O)c2cccs2)n1,8,3,-34%,?,3%,5µM*,?,-2%,8%,5%,13%
CCOC(=O)c1c(-c2ccccc2)csc1NC(=O)C(C)NCCCN1CCOCC1 (stereo not drawn),-11,4,-15%,11%,-4%,18µM*,4.5µM*,-2%,-6%,-4%,-3%
O=C(Nc1ccc(NC(=O)c2ccco2)nc1)c1ccco1,11,42,-1%,-5%,-3%,3%,nt,nt,nt,nt,nt
CC1CCN(S(=O)(=O)c2nnc(NC(=O)c3cccc([N+](=O)[O-])c3)s2)CC1,9,-9,-2%,1%,-12%,14µM*,-3%[10.4 µM],2%,16µM*,25µM*,16µM*
Cc1ccc(C(=O)N(C)CC(=O)Nc2ccc(N3CCOCC3)cc2)s1,nt,nt,-10%,nt,-3%,nt,nt,nt,nt,nt,nt
CC(=NCCCN(C)C)C1=C(O)c2ccccc2C1=O,31,84,-4%,6%,1%,1%,nt,nt,nt,nt,nt
Cc1ccc(-c2nnc(N3CCN(c4ccccn4)CC3)c3ccccc23)cc1,-2,-6,3%,0%,3%,1%,nt,nt,nt,nt,nt
COC(=O)C(O)(c1ccc(N=Cc2ccccc2O)c(C)c1)C(F)(F)F (stereo not drawn),-2,-7,5%,-10%,-1%,0%,nt,nt,nt,nt,nt
Cc1ccc2c(=O)cc(C(=O)Nc3nc4ccc(Cl)cc4s3)oc2c1C,nt,nt,-10%,nt,3%,nt,nt,nt,nt,nt,nt
O=C(CSc1nnnn1-c1ccccc1)CSc1nnnn1-c1ccccc1,1,8,-28%,0%,2%,1%,nt,nt,nt,nt,nt
COc1cccc(/C=C/C(=O)Nc2ccc(OC)nc2)c1,30*,88*,-13%,4%,-2%,22µM*,?,-8%,-19%,-1%,-9%
Cc1ccc2oc(=O)c(/C=C(\O)c3ccco3)nc2c1,17*,14,?,7%,2%,20µM*,12%,8%,-17%,1%,-2%
O=S(=O)(/N=C(/NC(=S)Nc1ccccc1)c1ccccc1)c1ccc(Cl)cc1,41*,101*,?,0%,0%,18µM*,?,10%,4%,12%,18%
